A short description of the assay: NCI Yeast Anticancer Drug Screen. Data for the rad18 strain (AID 177). The note with it: S. cerevisiae rad18 mutant growth inhibition, stronger effect = higher value. Here is the method:
Growth inhibition of yeast strains with defined genetic alterations is measured as a screen for potential anti-cancer activity. Selected strains with alterations in DNA damage repair or cell cycle control were exposed to compounds and growth inhibition was measured relative to vehicle treated controls. The strain used in this assay is rad18

About 79,000 compounds went through this panel and 15% of them were active in at least one assay; those are over-represented in the sample as a whole. Calls of active or inactive are those of the source. Rule as the data show it: active = growth inhibition above about 70%; inactive = the rest.

For `OC1CCCC2CCC[N-]C12.OC1CCCC2CCC[N-]C12.[O]=[V][OH]` (stereo not given), the growth inhibition is, setting by setting: (at 1.2 µM) 46% (inactive); (at 3.7 µM) 95% (active); (at 11.0 µM) 96% (active); (at 33.0 µM) 96% (active); (at 100.0 µM) 96% (active).

`CCOP(=O)(CC(C)P(=O)(OCC)OCC)OCC.C[CH2][Sn]([Cl])([Cl])[CH2]C` (stereo not given): the growth inhibition (at 1.2 µM) was -2% (inactive); the growth inhibition (at 3.7 µM) is 4% (inactive); the growth inhibition (at 11.0 µM) was 24% (inactive); the growth inhibition (at 33.0 µM) was 75% (active); the growth inhibition (at 100.0 µM) was 92% (active).

As for `COC(=O)C1c2cc3c(c(O)c2C(O)CC1(C)O)C(=O)c1c(O)cc2c(c1C3=O)OC1OC2(C)C(O)C(N(C)C)C1O` (stereo not given), the growth inhibition is, setting by setting: (at 1.2 µM) 1% (inactive); (at 3.7 µM) 13% (inactive); (at 11.0 µM) 75% (active); (at 33.0 µM) 94% (active); (at 100.0 µM) 91% (active).

Turning to `COc1cc([C@@H]2c3cc4c(cc3C[C@@H]3COC(=O)C32)OCO4)cc(OC)c1O` (stereo not given in full), the growth inhibition (at 1.2 µM) is 2% (inactive); the growth inhibition (at 3.7 µM) is 10% (inactive); the growth inhibition (at 11.0 µM) is 65% (inactive); the growth inhibition (at 33.0 µM) was 86% (active); the growth inhibition (at 100.0 µM) is 93% (active).

For `CC[C@]1(O)CC(OC2CC(N(C)C)C(O)C(C)O2)c2c(cc3c(c2O)C(=O)c2c(O)cccc2C3=O)[C@@H]1C(=O)OC` (stereo not given in full), the growth inhibition is, setting by setting: (at 1.2 µM) 6% (inactive); (at 3.7 µM) -9% (inactive); (at 11.0 µM) 2% (inactive); (at 33.0 µM) 95% (active); (at 100.0 µM) 97% (active).

On to `CCC1(O)C(=O)OCc2c1cc1n(c2=O)Cc2cc3ccccc3nc2-1` (stereo not given), for which the growth inhibition is -6% (inactive) (at 1.2 µM); 15% (inactive) (at 3.7 µM); 21% (inactive) (at 11.0 µM); 4% (inactive) (at 33.0 µM); 7% (inactive) (at 100.0 µM).

`Nc1ccc(Cl)cc1C(=O)c1ccccc1`: the growth inhibition (at 1.2 µM) was -12% (inactive); the growth inhibition (at 3.7 µM) is -12% (inactive); the growth inhibition (at 11.0 µM) is -2% (inactive); the growth inhibition (at 33.0 µM) is 69% (inactive); the growth inhibition (at 100.0 µM) was 97% (active).

Turning to `CCCCCNC(=O)c1c(O)[nH]c(=S)[nH]c1=O`, the growth inhibition by setting is: (at 1.2 µM) -12% (inactive); (at 3.7 µM) 2% (inactive); (at 11.0 µM) 45% (inactive); (at 33.0 µM) 86% (active); (at 100.0 µM) 94% (active).

The values above are taken from PubChem BioAssay (NCI).
